Where a chain is given by its changes, count along the chain named. In all, about 24,000 sequences were measured (“enrichment r”: median about 0.99, highest 2% from about 3.7 on). Only a selection was taken, and the highest values are over-represented in it overall.
T1: UNK ZnF1-3 (human, UniProt Q9C0B0 31-174)
T1 sequence: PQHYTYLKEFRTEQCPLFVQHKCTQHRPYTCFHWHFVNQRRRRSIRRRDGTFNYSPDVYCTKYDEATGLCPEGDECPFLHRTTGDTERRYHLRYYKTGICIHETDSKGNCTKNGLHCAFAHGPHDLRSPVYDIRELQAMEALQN

B1: chr14:79828021:79828022:+_ENSMUSG00000043881_ENSMUST00000061222|mus_mus|motif|central (ssRNA)
RNA: GGGAGUUCUACAGUCCGACGAUCAGGAUCAUAGCAGAGCAUGCGCUUACUGUUGACAGCGUAAAGAUAAUUCUGAACCACGGUUAGUUCAAAUGAAUAAAAGGAAUGUGGUACAGGAGCCACCAAUGCCCAUUGGUUCCUCUGCAACAGAGGAUUGAGCAUCA
B2: chr1:154935262:154935263:-_ENSG00000160691_ENST00000448116|hu_hu|FALSE|FALSE (ssRNA)
RNA: GGGAGUUCUACAGUCCGACGAUCAUUUUGUGCUCAAGAAUAAGCAAUGGAAAAGAAAAUAGGAAAGUAAGUCUACAGCCCUAAAAUAUAUGCAUAUAAAACUUUAAAAGAAUGCAGUUCCAACUCUACAGAUGGUAUGUGGGGCAACAGAGGAUUGAGCAUCA
B3: chr11:87794696:87794697:-_ENSMUSG00000020483_ENSMUST00000020775|mus_hu|motif|central (ssRNA)
RNA: GGGAGUUCUACAGUCCGACGAUCGCCUUUUAUUUUGUAUAGGGAAAGAAAGAGAAAAGGGAGAGGUGGGAGAGAUUUCCGGGUGCAAUACAACCAAAAAAUAUUUUUAAAGUCUUGAAAAAUAAACAUAAAGCAGCCUUCUUCCAACAGAGGAUUGAGCAUCA
B4: chr3:49547525:49547526:-_ENSMUSG00000037892_ENSMUST00000035931|mus_hu|motif|central (ssRNA)
RNA: GGGAGUUCUACAGUCCGACGAUCGUUCUUAUACUAAAAAUAAAAGCAAAAAUAUGAGAUCAUGCACUGGAGACAAAAGCGGAAAAUGAAUAGUUAUAACAAAGAAAGACAAUAUUCCAAAAGAUUAAAAUGUUCAAGUAUUGUCAACAGAGGAUUGAGCAUCA
B5: chr3:49547525:49547526:-_ENSMUSG00000037892_ENSMUST00000035931|mus_mus|motif|central (ssRNA)
RNA: GGGAGUUCUACAGUCCGACGAUCGUUCAUAUGCUAAAAAUACAAGCAAAACUGUGAUAGCAUGCACAAGAGACAAAAGCGGAAGGUGAAUAAUUAUAGCCAAAAAAAGAGAGACAAUGCAGUCGAUACAAAUGUUCAAGUAUGCAACAGAGGAUUGAGCAUCA
B6: chr1:163112212:163112213:-_ENSG00000143248_ENST00000313961|hu_hu|hu_hu_hu_mus_False|1_18 (ssRNA)
RNA: GGGAGUUCUACAGUCCGACGAUCUUUUAUUAUCAGUAAGAGUGAGUUACAUACUAGGCAAAGUAUUGGAUACAAUAAUCAGGAAACAAACACUAUUGGUCCAGAAUUUAAAACUUUUGGGAUAAAUUGCUGGCACAGGAUUUACAACAGAGGAUUGAGCAUCA
B7: chr3:49547525:49547526:-_ENSMUSG00000037892_ENSMUST00000035931|mus_hu|FALSE|FALSE (ssRNA)
RNA: B4 RNA with G80U, G81A
B8: chr9:90322654:90322655:+_ENSG00000196730_ENST00000408954|hu_hu|FALSE|FALSE (ssRNA)
RNA: GGGAGUUCUACAGUCCGACGAUCAAAGAAAAGCGUAUAAGAAAUACACAUUUUGGAUAAAUAUGCACUUUUCUUUUUUAAAGGACAAUCAAUAUAGUAGUUAAAAAAAAUGUCAUUGAAAAGUUAGGAAUUCCAGCAAAAUUACAACAGAGGAUUGAGCAUCA
B9: chr1:154935262:154935263:-_ENSG00000160691_ENST00000448116|hu_hu|motif|central (ssRNA)
RNA: B2 RNA with U81G, A82G
B10: chr4:21667751:21667752:+_ENSMUSG00000028252_ENSMUST00000108240|mus_mus|motif|central (ssRNA)
RNA: GGGAGUUCUACAGUCCGACGAUCUUCUAGUAUAUGAUUCAUCCUGUAAGGAAAUUCCUUUGGAAAAGCAUAUGAAAAUCGGGUUUUUAAUACAGAAGUAGUAGCAGCAAUCAAUCUUGUAUUUGAGACAACACCAAAUUCCUCCAACAGAGGAUUGAGCAUCA
B11: chr20:5919097:5919098:-_ENSG00000089195_ENST00000203001|hu_hu|FALSE|FALSE (ssRNA)
RNA: GGGAGUUCUACAGUCCGACGAUCGUUCUUAUUCUUGGGAUAUGAAAAAACAAGUAGUAAUGGCAUUUAAAGUUUAAUUACUAACUGUAUAAUGCCUGAGAACAAAAUUCAGAGCAAUUCUCAAAAGGGUUAAGAGUCAGACUCCAACAGAGGAUUGAGCAUCA
B12: chr5:145543945:145543946:-_ENSG00000133706_ENST00000545646|hu_hu|hu_hu_hu_mus_True|58_98 (ssRNA)
RNA: GGGAGUUCUACAGUCCGACGAUCCUGAACGGCCAGUGGCGGGAAAUAAUCAAGCCAGUGCUCUGCUUCAGAAAACUUUACUAUCUCGUCAUCAGAGAGCCCAAGGGAUUUCAUAAUGUCCCACUGGUACUUAGAAGAUCCUGCCAACAGAGGAUUGAGCAUCA
B13: chrX:20248820:20248821:+_ENSMUSG00000001924_ENSMUST00000001989|mus_mus|mus_mus_mus_hu_True|78_78 (ssRNA)
RNA: GGGAGUUCUACAGUCCGACGAUCGGCGAAGUCCGUCACCACAAAGUCAGGUUCUGCCAGUGAUGCUACCAAGGAUUUAAAGCUAAUCUUCUUAGGUACUUUGACCUGACUGACGAUGCCUCCACGGAUGUAGUCGGAGAAGUUCAACAGAGGAUUGAGCAUCA
B14: chr1:66480114:66480115:+_ENSMUSG00000015222_ENSMUST00000024639|mus_hu|mus_mus_mus_hu_True|28_28 (ssRNA)
RNA: GGGAGUUCUACAGUCCGACGAUCUGGCCUGUGGCGGAUGUUCUUCAGAGAGCCACAUUUGGAUGUCACAUGGCUUAGGUCUAUUUUCUUGGUAACAAUUUGUACCUGACCCCCCUUAGGCUGGUAUUUGAUGUUGUCUGUUGACAACAGAGGAUUGAGCAUCA
B15: chrX:100668055:100668056:+_ENSG00000126945_ENST00000316594|hu_mus|FALSE|FALSE (ssRNA)
RNA: GGGAGUUCUACAGUCCGACGAUCGAGCUCUACAUAGCUAUGAUCAUAAGCUCCUCCACUUGUCCCUGCGGUAGAAUUCAAGAAGAGCUCCACAUAUCUGUGUUGCAUAUUUGCUUUAUCUUUUGCCAUAGCUGCCACAGCGUCCAACAGAGGAUUGAGCAUCA
B16: chr12:118471567:118471568:-_ENSG00000176871_ENST00000315436|hu_hu|motif|central (ssRNA)
RNA: GGGAGUUCUACAGUCCGACGAUCGCACUUGGCCAACAUCGAAGCAACUCUGACCACAGCAGGAGAGAACUUGAACCAAUGCGGCCACUGCAUCAGAAACACAAGGAUAGGUACUAGGCAGAAGCCAUCGUUCCCAGCGGAGGGCAACAGAGGAUUGAGCAUCA
B17: chr5:128448638:128448639:+_ENSG00000066583_ENST00000173527|hu_mus|hu_hu_hu_mus_False|18_48 (ssRNA)
RNA: GGGAGUUCUACAGUCCGACGAUCGGCACUCGCCUUAAUUAGGUUCUGAAUUUCCUUGAACUUCGGGUGGUCUUUGUCAGCCACCAGCUGAAGCAGAACAGCCUCACUAGUGGUCACUAUGAUCCCGGUGCGGGCAAGACGCUCCAACAGAGGAUUGAGCAUCA
B18: chr16:68260615:68260616:+_ENSG00000072736_ENST00000346183|hu_hu|FALSE|FALSE (ssRNA)
RNA: GGGAGUUCUACAGUCCGACGAUCGAAACAAGAGAGCCUGCUGCAUUCACACUCAAAGCACCCAUCAUAUAAAAGUAUCCUAGUUAAAUAUAAAAAGCAAAGUUCAUUUCCCCAAAGCUCAAACAGCCUAUGCUGCUCCUGUUCCAACAGAGGAUUGAGCAUCA
B19: chr1:157160411:157160412:-_ENSMUSG00000026469_ENSMUST00000027741|mus_mus|motif|central (ssRNA)
RNA: GGGAGUUCUACAGUCCGACGAUCGAAUUCAAUCAGAAGAAAGCCACCCCGAUAGAUUCUUAUCAAGGGCCAUACAGUUCGGUCUGUUUCAAGUUUAAAUACAGCUGCAAACACAAGGGUAAUAUUCAGCACAAUGAAUAUUCCCAACAGAGGAUUGAGCAUCA
B20: chr1:157160411:157160412:-_ENSMUSG00000026469_ENSMUST00000027741|mus_mus|FALSE|FALSE (ssRNA)
RNA: B19 RNA with G80U, G81A
B21: chr15:103023242:103023243:-_ENSMUSG00000009575_ENSMUST00000118152|mus_mus|FALSE|FALSE (ssRNA)
RNA: GGGAGUUCUACAGUCCGACGAUCAACUAGCAGCAUUGAUGAGGGGUUAAGGGAUUGGGGACAGAAACUCACCAAGGUCACUAAGUACUUCCAAACUUGGAAGUAGCUCAGUGAGGGCUAAAAAAACUUCGACUGAAGGUAUCCCAACAGAGGAUUGAGCAUCA
B22: chr14:67424093:67424094:-_ENSMUSG00000022048_ENSMUST00000022629|mus_mus|motif|central (ssRNA)
RNA: GGGAGUUCUACAGUCCGACGAUCGGAGACCGAGUGCAGGGGGCCCAAGAGGAAGCCCCAGGAACUGGCUGCCCACAGCAACGGUCACAGGCUCUUUAAAAAAAAAAAAAAUGGAAGAAAGGAAGUCUCAGAAUGUCCUCAGGUCAACAGAGGAUUGAGCAUCA
B23: chr17:35975164:35975165:-_ENSMUSG00000001525_ENSMUST00000001566|mus_hu|FALSE|FALSE (ssRNA)
RNA: GGGAGUUCUACAGUCCGACGAUCGGAAUGCGCCCCAGAGGCUGGAGCAGCGAGGUGCAAACGCGACGGCAGGAAGGUUCUGAGAGGGAGAAAGGAGAGGGGAGGGCGCGGAGGGAAAGCAGGCUGGGCGGGGCGCGCGUGCGCCAACAGAGGAUUGAGCAUCA
B24: chr1:26230221:26230222:-_ENSG00000117632_ENST00000374291|hu_mus|FALSE|FALSE (ssRNA)
RNA: GGGAGUUCUACAGUCCGACGAUCCUGGAUUUCCUCCAGGGAAAGGUCCUUCUUCUUUGGGGGGGAAAGGGGGAAAUCGGGGACAGAUUCUUUUGACCGAGGGCUGAGAAUCAGCUCAAAAGCCUGGCCUGAAGCGCGCUUCUCCAACAGAGGAUUGAGCAUCA
B25: chr14:67424093:67424094:-_ENSMUSG00000022048_ENSMUST00000022629|mus_mus|FALSE|FALSE (ssRNA)
RNA: B22 RNA with G82U, G83A
B26: 72187872_72187992_6815_3pUTR_ENSG00000148730_ENST00000373218|human|control|control (ssRNA)
RNA: GGGAGUUCUACAGUCCGACGAUCGAGUGUCCUCUGGGCUCUUCAAGACACCUUCUUUAAGGUUUACCCCUGGAGUAGCAGAGGGUCUCCUCACCCAGGUGGAAAGAGAUGGGCUCCAUCUGCAGAUGAAGGAAAGGCACUGGCCAACAGAGGAUUGAGCAUCA
B27: chr5:145543945:145543946:-_ENSG00000133706_ENST00000545646|hu_hu|hu_hu_hu_mus_True|48_48 (ssRNA)
RNA: B12 RNA with C39U, U78C, C84G, G87U, G96C

Target: T1, UNK ZnF1-3
Assay: nsRBNS (natural sequence RNA bind-n-seq); RBNS binding buffer (assumed for nsRBNS): 25 mM Tris pH 7.5, 150 mM KCl, 3 mM MgCl2, 0.01% Triton X-100, 500 ug/ml BSA, 20 U/ml SUPERase-In, 4 C; UNK is unkempt and MSI1 is Musashi-1; names of the RNAs are library labels; protein concentration not given here; high values mean tight binding

| Binder | binding signal |
| --- | --- |
| B1 | 1.02 enrichment R |
| B2 | 3.55 enrichment R |
| B3 | 3.42 enrichment R |
| B4 | 3.95 enrichment R |
| B5 | 1.91 enrichment R |
| B6 | 1.27 enrichment R |
| B7 | 4.56 enrichment R |
| B8 | 8.3 enrichment R |
| B9 | 3.69 enrichment R |
| B10 | 0.985 enrichment R |
| B11 | 0.585 enrichment R |
| B12 | 1.23 enrichment R |
| B13 | 0.842 enrichment R |
| B14 | 0.629 enrichment R |
| B15 | 1 enrichment R |
| B16 | 1.61 enrichment R |
| B17 | 0.517 enrichment R |
| B18 | 4.02 enrichment R |
| B19 | 0.944 enrichment R |
| B20 | 0.961 enrichment R |
| B21 | 1.71 enrichment R |
| B22 | 4.34 enrichment R |
| B23 | 2.69 enrichment R |
| B24 | 0.676 enrichment R |
| B25 | 3.82 enrichment R |
| B26 | 1.96 enrichment R |
| B27 | 1.07 enrichment R |

From publication PMC12136788
